Screening results: PubChem, National Center for Advancing Translational Sciences (NCATS)
Sampled rows, rich in hits. Any-hit rate of the full collection: about 19%.
Lassa entry inh = qHTS for Inhibitors of binding or entry into cells for Lassa Virus. Potency, µM (highest dose often 37.9 µM), hits mostly inhibitors. Lassa virus pseudotype entry inhibition, cell reporter. 1.2% of 300,000 active; calls by dose curve; tested in HEK293 cells; note: nearly all actives have a fitted effect of over 50% in size
Marburg entry inh = qHTS for inhibitors of binding or entry into cells for Marburg Virus. Marburg virus pseudotyped entry inhibition, cell reporter. Potency, µM (highest dose often 37.8 µM), actives largely listed as inhibitors. 1.8% of 300,000 active. AID 540276, 2011; calls by dose curve; tested in HEK293 cells
Shiga toxin inh = A qHTS for Small Molecule Inhibitors of Shiga Toxin. inhibition, % at 38.7 µM. Vero cells, Shiga toxin protein synthesis inhibition reporter. 9.2% of 290,000 active; in the data active = inhibition mostly above about 28%, no sharp cut-off; inactive = mostly below about 43%
Pf growth 48h = Primary qHTS for delayed death inhibitors of the malarial parasite plastid, 48 hour incubation. P. falciparum luciferase growth in erythrocytes, 48 h. Potency, µM (highest dose often 28.7 µM), hits mostly inhibitors. 5.9% of 310,000 active. AID 504832, 2011
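Cell-based growth assay: transgenic P. falciparum expressing firefly luciferase, cultured in red cells within RPMI 1640 containing 0.5% w/v Albumax, 24 mM bicarbonate and gentamycin. A drop in luciferase activity indicates inhibition.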
CHX counter = Cycloheximide Counterscreen for Small Molecule Inhibitors of Shiga Toxin | cell reporter, cycloheximide protein synthesis inhibition counterscreen | max response, % | 12% of 300,000 active | AID 2314, 2010; in the data active = max response mostly above about 13%, no sharp cut-off; inactive = mostly below about 14%; note: read at 38.3 µM for the half of the compounds with a filed dose
Pf growth 96h = Primary qHTS for delayed death inhibitors of the malarial parasite plastid, 96 hour incubation | P. falciparum luciferase reporter growth, 96 h | Potency, µM (titrated, usually from 28.7 µM), hits mostly inhibitors | 6.9% of 320,000 active | AID 504834, 2011
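Two-generation exposure (96 h) targets delayed-death phenotype. Reporter parasites carrying integrated firefly luciferase, in red cells at 2% hematocrit and 0.05% parasitemia final, kept at 37 C, 5% CO2; luminescence loss indicates inhibition.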
Numbers stand for hits; i = inactive; ? = inconclusive; nt = not tested or not shown. Unless noted, calls come from the whole dose curve; as a rule, active = well fitted inhibition curve with a large enough effect; inconclusive = small, poorly fitted or top-dose-only effect, or another doubt; inactive = no such curve, though single readings can be large or run the other way.

SMILES | Lassa entry inh | Marburg entry inh | Shiga toxin inh | Pf growth 48h | CHX counter | Pf growth 96h
Nc1n[nH]c(N)c1N=Nc1ccccc1 | i | ? | i | i | i | i
O=C(COc1ccccc1)Nc1ccncc1 | i | i | i | i | i | i
CCOC(=O)c1sc2nc(C)cc(C)c2c1NC(=O)c1ccco1 | i | i | i | i | i | i
CC(=O)OC1CC2CCC1(C)C2(C)C (stereo unspecified) | nt | nt | i | i | i | i
O=[N+]([O-])c1ccc(O)c(-c2cc(C(F)(F)F)nc(-c3ccccc3)n2)c1 | nt | i | i | 0.37µM | i | i
O=C(NOC(=O)c1c(F)cccc1Cl)c1ccc(Cl)c(Cl)c1 | ? | i | 46 | nt | 30 | i
Cc1ccc(S(=O)(=O)/C(=C/Cl)NC(=O)c2ccccc2)cc1 | 7.31µM | 7.08µM | i | i | 14.9 | ?
Cc1cc(C)n(CC(=O)N/N=C/c2cc([N+](=O)[O-])ccc2O)n1 | i | ? | i | ? | i | i
CCOc1cccc(=O)c2c(C)n(C)c(C)c12 | i | i | i | ? | i | ?
CCCS(=O)(=O)N1CC(=O)N(c2ccc(Cl)cc2C)C(C)(C(=O)NC2CCCC2)C1 (stereo unspecified) | i | nt | nt | nt | nt | nt
Cc1ccccc1N1CCN(S(=O)(=O)CC23CCC(CC2NC(=O)C(N)CCS(C)(=O)=O)C3(C)C)CC1 (stereo unspecified) | nt | nt | i | nt | i | nt
O=C(Nc1ccc(Br)c(Br)c1)C1CCCO1 (stereo unspecified) | i | ? | nt | nt | nt | nt
O=C(CCc1nnc2ccc(NCc3ccco3)nn12)N1CCN(c2ccccc2F)CC1 | nt | nt | i | i | i | 9.3µM
Cc1ncc(CN2CCC(C(=O)Nc3ccc(-n4cccn4)cc3)CC2)s1 | i | i | i | 1µM | i | i
CCOc1ccc(C2C(=O)N(C3CCCCCC3)CC(=O)N2CCc2ccccc2)cc1OC (stereo unspecified) | i | nt | nt | nt | nt | nt
C=C(C)C(O)C=Cc1ccccc1OC (stereo unspecified) | nt | i | nt | nt | nt | nt
O=C(c1ccc2c(c1)N(Cc1ccccc1F)C(=O)c1ccccc1S2(=O)=O)N1CCN(c2ccccc2F)CC1 | i | ? | nt | nt | nt | nt
CCOC(=O)Cc1csc(NC(=O)CC(C)(C)C)n1 | 7.1µM | ? | 122 | i | 32 | i
CC(=O)Oc1ccc(-c2csc(Nc3cccnc3)n2)cc1 | i | ? | i | i | i | ?
Cc1cc(=O)oc(C)c1C(=O)NCc1c(F)cc(F)cc1F | i | i | i | i | 28.0 | ?
CSc1ccccc1NC(=O)CN1CCN(S(=O)(=O)c2ccccc2[N+](=O)[O-])CC1 | ? | i | nt | 9.3µM | nt | 9.3µM
Cc1noc(NS(=O)(=O)c2ccc(N/C=C\C(=O)c3ccncc3)cc2)c1C | i | i | i | nt | i | ?
Cc1ccc(OCC(=O)Nc2ccc(S(=O)(=O)N(Cc3ccccc3)c3ccccc3)cc2)cc1 | i | i | nt | nt | nt | nt
Cc1ccc2nc(NC(=O)CSCC(=O)Nc3cc(C)on3)sc2c1 | nt | nt | nt | i | nt | i
Cn1c(CN2CCCCC2)nc2cc(NC(=O)c3ccccc3Cl)ccc21 | i | ? | 72 | ? | 44 | i
SMILES | Lassa entry inh | Marburg entry inh | Shiga toxin inh | Pf growth 48h | CHX counter | Pf growth 96h
Cc1cc(C)c(S(=O)(=O)NCCc2cc3c(C)ccc(C)c3[nH]c2=O)c(C)c1 | i | i | nt | nt | nt | nt
Nc1ccc(CSc2ccc(Cl)cc2)cc1 | i | i | 59 | i | 24 | i
O=[N+]([O-])c1nn(-c2ccc3c(c2)OCCO3)n(O)c1=NC1CCCCCC1 | i | ? | 84 | nt | 32 | i
CCN1CC(O)=C(c2nc3ccccc3s2)C1=N | i | ? | i | i | 24 | nt
C=CCn1c(Cc2c(C)[nH]c3ccccc23)nnc1SCC(=O)NCc1ccc(F)cc1 | i | ? | i | 8.3µM | i | 0.26µM
Cc1ccc(-n2ncc(C(=O)NCCN3CCN(C)CC3)c2C2CCN(C(=O)OC(C)(C)C)CC2)cc1 | i | nt | nt | nt | nt | nt
O=C(Nc1ccccc1)NC1CCN(Cc2c(F)cccc2Cl)CC1 | ? | ? | i | i | i | i
Cc1ccc(C(=O)c2ccc(N3CCOCC3)c(F)c2)cc1 | i | i | 65.5 | i | 61.9 | i
Cc1c(Br)c([N+](=O)[O-])nn1CC(=O)Nc1ccc(Cc2ccncc2)cc1 | ? | ? | i | i | i | ?
CC1(C)Cc2c(sc3c2c(=N)n(Cc2ccco2)c(=O)n3Cc2ccc(F)cc2)CO1 | 7.1µM | ? | i | ? | i | ?
CCCCC(=O)NC(=S)Nc1cccc(NC(=O)c2ccco2)c1 | i | ? | i | i | i | i
Cc1ccc(-c2nc(CN(CC3CCC3)CC3CCCO3)c(C)o2)s1 (stereo unspecified) | i | ? | i | ? | i | i
Cc1ccc(-c2nnn(CC(=O)Nc3cccc4c3CCCC4)n2)o1 | ? | ? | i | i | i | nt
O=C(NCc1ccc(F)cc1)c1cc(S(=O)(=O)N2CCCCC2)c[nH]1 | nt | nt | i | i | i | ?
O=C(NCCc1ccc(F)cc1)C1CCCCC1 | i | i | i | i | 24 | i
COc1ccccc1C1C2=C(CC(C)(C)CC2=O)N(CC(=O)O)C2=C1C(=O)CC(C)(C)C2 | nt | nt | i | i | i | i
Clc1ccc(OCCSc2nnnn2C2CCCCC2)cc1 | i | ? | i | i | i | nt
Cc1ccc(/C=N/NC(=O)c2c[nH]c3ccccc23)s1 | i | ? | 77 | i | 30 | i
O=C1C2C(c3ccccc3)CC=CC2C(c2ccc(C(F)(F)F)cc2)N1Cc1ccccc1 (stereo unspecified) | nt | nt | i | nt | i | nt
COc1ccc(-c2c(C#N)c(SCC(=O)c3cc4ccccc4oc3=O)nc(C)c2C(=O)Nc2ccccc2)cc1 | ? | ? | i | ? | i | 12µM
CC(C)(C)c1nc2ccccc2c2nnc(SCC(=O)Nc3nccs3)n12 | ? | ? | i | i | i | i
Cc1ccc(-n2ncc3c(=O)n(CC(=O)N(C)C)cnc32)cc1C | i | ? | i | i | 14 | ?
O=C(NCc1ccccc1)C1=C[C@H](c2csc3ccccc23)C[C@H](OCc2ccc(CO)cc2)O1 | nt | nt | i | 9.3µM | i | 13µM
Cc1ccc(S(=O)(=O)NCc2ccccc2)cc1C(=O)N(C)Cc1ccccc1F | i | i | i | i | i | i
CC(=O)Oc1ccc(N(C(C)=O)S(=O)(=O)c2cccs2)c2ccccc12 | i | 12µM | i | 4.1µM | i | nt
CCOC(=O)C1(Cc2cccc(Cl)c2)CCCN(C(=O)c2cccnc2)C1 (stereo unspecified) | i | i | i | i | i | 4.7µM
CCCOc1ccc(/C(O)=C2/C(=O)C(=O)N(CCCn3ccnc3)C2c2ccco2)cc1 (stereo unspecified) | i | i | i | i | 27.6 | i
O=C(NCc1ccc2c(c1)OCO2)c1ccc(S(=O)(=O)N2CCCCC2)cc1 | i | i | i | i | i | nt
COc1ccc(NC(=O)CC2(Cc3ccccc3)CCOC(C)(C)C2)cc1 (stereo unspecified) | i | ? | i | ? | i | ?
CCc1ccc(NC(=O)CN(Cc2ccccc2)S(=O)(=O)c2ccc3nc(C)sc3c2)cc1 | i | nt | nt | nt | nt | nt
